The source made the active and inactive calls. Unless noted, no rule for the calls is given here.

Assay [1] deals with Wnt5a (protein binding on small-molecule microarray). Description: Wnt5a binders on small-molecule microarray, primary screen, biophysical, 635/667 nm fluorescence (AID 1142).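 Also: fluorescence read at 667 nm with signal to noise per printed feature.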 Conditions: 635 nm fluorescence, higher = more signal.
Assay [2] is described as follows: cell viability in Huh7 cells, primary screen, cytotoxicity control for HCV replication inhibitor project, CellTiter-Glo luminescence, basal, 48 h (AID 1143).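 Also: Huh7 hepatoma cells carrying a hepatitis C replication reporter with no stimulus; test concentration not given here.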 Conditions: Huh7 HCV replicon, higher = more signal, called active from +8 up or from −8 down.
Assay [3] can be described thus: P. aeruginosa biofilm formation inhibitors, primary screen, PAO1 strain, BacTiter-Glo luminescence, LB-PBS (AID 1144). Conditions: 12 h, higher = more signal.
Assay [4] in a line: CREB reporter modulators without forskolin, primary screen, cell-based, PC12, CRE-LacZ reporter, unstimulated (AID 1145). Conditions: no forskolin, luminescence, 4.5 h, higher = more signal, called active from +8 up or from −8 down.
Assay [5] can be described thus: CREB reporter modulators under forskolin, primary screen, cell-based, PC12, CRE-LacZ reporter, forskolin-stimulated (AID 1146).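 Also: PC12 cells with 6xCRE LacZ reporter stimulated by forskolin 10 µM; beta-galactosidase reporter signal reflecting CREB driven transcription.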 Conditions: luminescence, 4.5 h, higher = more signal, called active from +8 up or from −8 down.
For assay [6], the target named is Streptavidin (Streptomyces avidinii) (UniProt P22629). In words: streptavidin binders on small-molecule microarray, primary screen, artefact control for SMM compound annotation, biophysical, 635/667 nm fluorescence (AID 1147).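 Also: signal reflects streptavidin binding to arrayed compounds as a control protein.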 Conditions: streptavidin binding, higher = more signal.
Assay [7] can be described thus: small-molecule binders of probe aInhba, primary screen, biochemical, small-molecule microarray, 635/667 nm fluorescence (AID 1148).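 Also: score merges 667nm spot fluorescence with signal-to-noise for antibody binding to printed compounds.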 Conditions: higher = more signal.
In assay [8] the target is Torsin-1A (Homo sapiens) (UniProt O14656). In words: torsin A binders from cell lysate, primary screen, small-molecule microarray, wild-type, 635/667 nm (AID 1149). The settings on record: COS7 hTOR1A-WT lysate, 635 nm fluorescence, higher = more signal.
The target is the same in assay [9]. In words: small-molecule binders of mutant TOR1A in lysate, primary screen, cell lysate, small-molecule microarray, COS7 lysate, 635/667 nm fluorescence (AID 1150).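 Also: score pools 667 nm emission and signal to noise measuring lysate protein binding.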 The settings on record: COS7 hTOR1A mutant lysate, 635 nm fluorescence, higher = more signal.
Assay [10] concerns Sonic hedgehog protein (Shh). In words: small-molecule binders of Shh protein, primary screen, biochemical, small-molecule microarray, 635/667 nm fluorescence (AID 1151).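 Also: Shh protein binding to compounds spotted on small-molecule microarray slides; score combines spot fluorescence intensity with signal-to-noise across triplicate slides.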 Conditions: small-molecule microarray binding, 635 nm fluorescence; higher = more signal.

Torsin-1A (Homo sapiens), sequence (O14656 whole entry, looked up): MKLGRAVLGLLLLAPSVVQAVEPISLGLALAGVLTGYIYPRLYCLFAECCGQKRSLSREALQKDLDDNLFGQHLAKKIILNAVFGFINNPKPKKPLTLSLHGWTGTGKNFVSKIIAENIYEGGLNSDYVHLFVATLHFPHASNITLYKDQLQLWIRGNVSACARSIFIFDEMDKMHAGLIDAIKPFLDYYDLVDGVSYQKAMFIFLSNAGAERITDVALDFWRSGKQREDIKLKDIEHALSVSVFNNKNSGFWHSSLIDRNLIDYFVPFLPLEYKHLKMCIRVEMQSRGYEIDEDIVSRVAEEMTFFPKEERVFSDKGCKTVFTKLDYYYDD
Streptavidin (Streptomyces avidinii), sequence (P22629 whole entry, looked up): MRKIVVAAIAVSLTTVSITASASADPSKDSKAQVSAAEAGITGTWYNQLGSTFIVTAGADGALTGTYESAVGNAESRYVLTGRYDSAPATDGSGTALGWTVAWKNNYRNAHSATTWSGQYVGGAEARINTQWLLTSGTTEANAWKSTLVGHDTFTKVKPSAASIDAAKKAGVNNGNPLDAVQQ

With `CN(C)CCCNC(=O)[C@@]1(Cc2ccccc2I)c2ccccc2C(=O)N(Cc2ccccc2C(F)(F)F)[C@H]1c1ccc(CO)cc1`, the composite z-score was -0.753 in [1]; 0.154 in assay [6]; -0.162 in [7]; -1.08 in the assay with Torsin-1A (Homo sapiens) [8]; 0.135 in the assay with Torsin-1A (Homo sapiens) [9]; -0.678 in assay [10]. Besides, the z-score in [2] is -5.77 (inactive); in [3], -0.233 (inactive); in assay [4] it was 0.351 (inactive); in [5], -0.742 (inactive).
In the case of `CCCCCCc1nc(CCCc2cc3c(c(CCCCCC)n2)[Si](C(C)C)(C(C)C)OC3)cc2c1[Si](C(C)C)(C(C)C)OC2`, the composite z-score in assay [1] was -0.0564; in assay [6], 1.91; in [7], -0.101; in the assay with Torsin-1A (Homo sapiens) [8] it was -0.333; with Torsin-1A (Homo sapiens) [9], 0.0509; in [10] it was 0.551. Further, the z-score in [2] is -5.79 (inactive); in assay [3], -0.194 (inactive); in assay [4] it was 1.78 (inactive); in [5] it was 0.444 (inactive).
As to `COc1cc(C(O)C2C=CC3C(=O)N(c4ccccc4)C(=O)C3N2Nc2ccc(C#N)cc2)cc(OC)c1OC` (stereo not given), the composite z-score in [1] was 0.537; in assay [6] it was 1.66; in assay [7], 0.201; in the assay with Torsin-1A (Homo sapiens) [8], 0.249; in the assay with Torsin-1A (Homo sapiens) [9] it was 0.204; in assay [10] it was 0.117. In addition, the z-score in assay [2] was 0.616 (inactive); in assay [3], -0.201 (inactive); in [4], 0.426 (inactive); in assay [5], 0.238 (inactive).
Turning to `COCCOC(=O)N1C(=O)[C@@]2(c3ccccc31)[C@H](C(=O)Nc1nc3ccccc3s1)[C@H]1C(=O)O[C@H](c3ccccc3)[C@H](c3ccccc3)N1[C@@H]2c1ccc(OCCO)cc1`, the composite z-score in [1] worked out at 0.931; in assay [6] it was 0.82; in [7], 0.038; with Torsin-1A (Homo sapiens) [8], 0.488; with Torsin-1A (Homo sapiens) [9], 1.25; in [10] it was 1.12. Moreover, the z-score in assay [2] was -2.34 (inactive); in [3], -0.706 (inactive); in assay [4], -0.878 (inactive); in assay [5] it was -0.523 (inactive).
In the case of `COc1cc(CO)ccc1OC(C)=O`, the composite z-score is 0.226 in assay [1]; 0.683 in [6]; -0.308 in [7]; 0.867 in the assay with Torsin-1A (Homo sapiens) [8]; 0.388 in the assay with Torsin-1A (Homo sapiens) [9]; 1.05 in assay [10]. Also, the z-score in assay [2] is -2.07 (inactive); in [3], -0.433 (inactive); in assay [4] it was 0.0918 (inactive); in assay [5] it was -0.874 (inactive).
`COC(=O)C[C@@H]1C[C@H](C)[C@]2(O1)C(=O)N(Cc1ccccc1)c1ccc(NC(C)=O)cc12`: the composite z-score in assay [1] is 0.739; in [6] it was -0.101; in [7] it was -0.128; in the assay with Torsin-1A (Homo sapiens) [8], 0.0771; in the assay with Torsin-1A (Homo sapiens) [9], 0.362; in assay [10] it was 0.034. Moreover, the z-score is -0.578 (inactive) in [2], 0.347 (inactive) in assay [3], 3.56 (inactive) in [4] and -0.47 (inactive) in [5].
Take `COCCOC(=O)N1C(=O)[C@@]2(c3cc(C#CCCO)ccc31)[C@H](C(=O)NC[C@H](O)c1ccccc1)[C@H]1C(=O)O[C@H](c3ccccc3)[C@H](c3ccccc3)N1[C@@H]2c1ccc(O)cc1`: the composite z-score in [1] was 0.0418; in assay [6] it was 0.276; in [7] it was -0.0136; with Torsin-1A (Homo sapiens) [8] it was 0.581; in the assay with Torsin-1A (Homo sapiens) [9], 1.12; in assay [10] it was 1.79. Besides, the z-score is -0.612 (inactive) in assay [2], -1.16 (inactive) in assay [3], -1.29 (inactive) in [4] and -0.201 (inactive) in assay [5].
`O=C1O[C@@H](c2ccccc2)[C@@H](c2ccccc2)N2[C@@H](c3ccc(O)cc3)[C@]3(C(=O)Nc4ccc(C#CC5=CCCCC5)cc43)[C@@H](C(=O)O)[C@H]12`: the composite z-score worked out at 0.942 in assay [1]; 1.75 in assay [6]; 0.198 in [7]; 0.198 in the assay with Torsin-1A (Homo sapiens) [8]; 0.637 in the assay with Torsin-1A (Homo sapiens) [9]; 0.146 in assay [10]. In addition, the z-score was -2.52 (inactive) in [2], -2.85 (inactive) in assay [3], -0.0515 (inactive) in [4] and -1.12 (inactive) in [5].
With `CO[C@H]1O[C@H](CO)[C@@H](OC(=O)Nc2ccc(Oc3ccccc3)cc2)[C@H](OC(=O)Nc2ccccc2)[C@H]1OC(=O)Nc1ccccc1`, the composite z-score stood at 1.07 in assay [1]; 0.693 in assay [6]; 0.167 in assay [7]; 0.546 in the assay with Torsin-1A (Homo sapiens) [8]; 0.76 with Torsin-1A (Homo sapiens) [9]; 1.86 in assay [10]. Also, the z-score is -5.1 (inactive) in assay [2], -2.24 (inactive) in assay [3], 0.512 (inactive) in assay [4] and -1.64 (inactive) in [5].
In the case of `COc1ccc([Si](C)(C)[C@H]2[C@H](CC(=O)N(CCO)Cc3ccccc3)O[C@@]3(C(=O)N(Cc4cccc(N5CCC5=O)c4)c4ccccc43)[C@@H]2C)cc1`, the composite z-score in assay [1] is 0.526; in assay [6], 0.0587; in [7] it was -0.0221; with Torsin-1A (Homo sapiens) [8] it was 0.795; with Torsin-1A (Homo sapiens) [9] it was 0.278; in [10], 2.05. Besides, the z-score was -6.85 (inactive) in [2], -0.216 (inactive) in [3], 0.469 (inactive) in [4] and -0.854 (inactive) in [5].
`COCCOC(=O)N1C(=O)[C@@]2(c3cc(C#CCNC(N)=O)ccc31)[C@H](c1ccc(OCCO)cc1)N1[C@H](c3ccccc3)[C@H](c3ccccc3)OC(=O)[C@H]1[C@@H]2C(=O)N1CCc2cc(OC)c(OC)cc2C1`: the composite z-score is 0.426 in [1]; 0.175 in assay [6]; -0.0136 in assay [7]; 0.0053 with Torsin-1A (Homo sapiens) [8]; -0.193 with Torsin-1A (Homo sapiens) [9]; 0.815 in assay [10]. Besides, the z-score in assay [2] was -0.0916 (inactive); in assay [3] it was -1.59 (inactive); in assay [4] it was -0.471 (inactive); in assay [5] it was -0.644 (inactive).
As to `COc1ccc([Si](C)(C)[C@H]2[C@H](CCn3cc([C@H](O)c4ccccc4)nn3)O[C@@]3(C(=O)N(Cc4cccc(N5CCC5=O)c4)c4ccccc43)[C@@H]2C)cc1`, the composite z-score in assay [1] was 0.42; in [6], 0.552; in [7], -0.045; with Torsin-1A (Homo sapiens) [8] it was 0.358; in the assay with Torsin-1A (Homo sapiens) [9], 0.0772; in [10], 1.9. Further, the z-score in [2] is -1.67 (inactive); in assay [3], 0.115 (inactive); in assay [4], 2.55 (inactive); in [5], -0.157 (inactive).
Turning to `O=C(CS)NCCCCCCNC(=O)[C@H]1C[C@H]2C(=O)NCC(=O)N2[C@H]1c1ccc(O)cc1`, the composite z-score in [1] is -0.319; in [6], -0.406; in [7], -0.188; with Torsin-1A (Homo sapiens) [8], -0.21; in the assay with Torsin-1A (Homo sapiens) [9], -0.14; in assay [10] it was 0.518. The z-score in assay [2] was 0.0181 (inactive); in assay [3] it was -0.333 (inactive); in assay [4] it was 0.692 (inactive); in assay [5], 0.551 (inactive).
Consider `COc1ccc(CCNC(=O)[C@@H]2c3ccccc3C(=O)N(Cc3ccc(OC(F)(F)F)cc3)[C@H]2c2ccc(CO)cc2)cc1`, for which the composite z-score in assay [1] is 0.446; in assay [6], -0.0886; in [7], -0.0465; with Torsin-1A (Homo sapiens) [8], -0.271; with Torsin-1A (Homo sapiens) [9], 0.366; in [10], -0.144. For the same molecule, the z-score in assay [2] is -2.71 (inactive); in assay [3], -0.676 (inactive); in [4], -0.475 (inactive); in assay [5] it was -0.206 (inactive).
Turning to `COCCOC(=O)N1C(=O)[C@@]2(c3cc(C#CCNC(N)=O)ccc31)[C@H](c1ccc(O)cc1)N1[C@H](c3ccccc3)[C@H](c3ccccc3)OC(=O)[C@H]1[C@@H]2C(=O)NC[C@H](O)c1ccccc1`, the composite z-score in assay [1] was 0.545; in assay [6], -0.0027; in assay [7], 0.415; with Torsin-1A (Homo sapiens) [8], 0.76; with Torsin-1A (Homo sapiens) [9], 0.353; in assay [10] it was 1.75. For the same molecule, the z-score was 0.123 (inactive) in [2], 0.00448 (inactive) in [3], -0.606 (inactive) in assay [4] and -0.197 (inactive) in assay [5].

The record behind these values is PubChem BioAssay.
